Measured values taken from PubChem BioAssay (NCATS).
Values without a mark were called inactive. Results filed as inconclusive are left out. Entries that show only a call come without a potency. Activity calls are given as the source filed them. Unless noted, calls follow the shape of the dose curve; as a rule, active = well fitted curve in the direction sought with a large enough effect; inconclusive = small, poorly fitted or top-dose-only effect, or another doubt; inactive = no such curve, though single readings can be large; an effect the other way counts as inactive or inconclusive.

How the values were obtained:
[1] = molecular target: Lysosomal acid glucosylceramidase (Homo sapiens) (UniProt P04062); assay: Glucocerebrosidase-p2 (AID 348; in the data active = potency below about 10 µM; also: potency is read from the fitted curve at half-maximal effect); settings: purified GBA, blue fluorogenic substrate, 40 min
Lysosomal acid glucosylceramidase (Homo sapiens), sequence (P04062 whole entry, looked up): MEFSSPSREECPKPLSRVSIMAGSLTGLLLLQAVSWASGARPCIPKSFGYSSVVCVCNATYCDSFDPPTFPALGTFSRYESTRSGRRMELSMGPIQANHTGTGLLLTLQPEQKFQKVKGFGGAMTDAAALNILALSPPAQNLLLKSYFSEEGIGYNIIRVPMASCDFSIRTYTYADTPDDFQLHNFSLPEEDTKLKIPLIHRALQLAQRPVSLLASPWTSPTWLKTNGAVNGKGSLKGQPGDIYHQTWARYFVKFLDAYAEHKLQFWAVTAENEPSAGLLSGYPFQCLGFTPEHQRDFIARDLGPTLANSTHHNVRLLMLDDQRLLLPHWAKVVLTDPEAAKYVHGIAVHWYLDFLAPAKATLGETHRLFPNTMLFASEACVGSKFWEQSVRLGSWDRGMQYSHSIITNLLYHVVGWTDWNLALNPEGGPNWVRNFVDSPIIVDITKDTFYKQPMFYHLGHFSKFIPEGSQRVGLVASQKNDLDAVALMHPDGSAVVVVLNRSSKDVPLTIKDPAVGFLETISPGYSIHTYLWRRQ
Summary of the method: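 Compounds titrated from 0.6 nM upwards against 0.2 nM enzyme in pH 5.9 citric acid/KH2PO4, taurocholate, tween-20; blue fluorogenic substrate 80 uM, 40 min room temperature, stopped and read Ex 365/Em 440 for AC50.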

[2] = molecular target: Glucocorticoid receptor (Homo sapiens) (UniProt P04150); assay: GR-GFP Redistribution (AID 450;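 active = compounds whose dose series gives a full or clear partial fitted curve of increased nuclear translocation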; also: potency is read from the fitted curve at half-maximal effect); settings: U2OS GR-GFP nuclear translocation, laser cytometry, 2 h
Glucocorticoid receptor (Homo sapiens), sequence (P04150 whole entry, looked up, the tested form may be a part): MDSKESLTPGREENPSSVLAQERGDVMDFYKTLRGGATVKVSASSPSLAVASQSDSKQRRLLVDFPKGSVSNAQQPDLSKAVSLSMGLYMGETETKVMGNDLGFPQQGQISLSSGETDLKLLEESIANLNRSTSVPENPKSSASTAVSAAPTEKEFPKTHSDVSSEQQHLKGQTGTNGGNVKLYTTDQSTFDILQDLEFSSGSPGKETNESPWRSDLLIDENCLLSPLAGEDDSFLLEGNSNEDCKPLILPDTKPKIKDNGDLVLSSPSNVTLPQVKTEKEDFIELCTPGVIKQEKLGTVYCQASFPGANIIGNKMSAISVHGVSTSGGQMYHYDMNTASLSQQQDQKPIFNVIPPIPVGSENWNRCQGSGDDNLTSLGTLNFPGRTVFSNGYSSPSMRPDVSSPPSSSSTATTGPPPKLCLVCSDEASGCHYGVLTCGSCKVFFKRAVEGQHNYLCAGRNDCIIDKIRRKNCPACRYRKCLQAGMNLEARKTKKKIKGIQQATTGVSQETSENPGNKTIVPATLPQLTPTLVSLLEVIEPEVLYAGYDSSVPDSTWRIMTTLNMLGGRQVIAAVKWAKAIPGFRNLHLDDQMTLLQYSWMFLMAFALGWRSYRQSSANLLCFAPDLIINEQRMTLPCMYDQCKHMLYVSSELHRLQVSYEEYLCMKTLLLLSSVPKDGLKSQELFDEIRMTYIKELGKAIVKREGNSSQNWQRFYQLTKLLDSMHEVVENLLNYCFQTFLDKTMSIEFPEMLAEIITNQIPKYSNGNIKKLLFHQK

[3] = molecular target: Glucocorticoid receptor (Homo sapiens) (UniProt P04150); assay: GR-EFC Redistribution (AID 451; calls by dose curve; also: potency is read from the fitted curve at half-maximal effect); settings: CHO-K1 GR-EFC translocation, beta-gal luminescence, 2 h
Summary of the method: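 CHO-K1 cells expressing nuclear EA and GR-ED fragments of b-gal; compounds titrated up to 46 uM final, 2 h at 37 C. GR nuclear translocation read as complemented b-gal luminescence after 1 h RT detection.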

[4] = molecular target: Mitogen-activated protein kinase 10 (Mus musculus) (UniProt Q61831); assay: JNK3 AlphaScreen Assay (AID 530; active = well fitted curve in either direction with a large enough effect, not every such curve was filed as active;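 also: kinase came from lysate of stimulated human HepG2 cells; signal reports phosphorylation of biotinylated GST-cJun 1-79 at Ser73 with 10 µM ATP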); settings: JNK3 lysate, c-Jun phosphorylation; series mostly up to 57.1 µM
Summary of the method: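 qHTS format: compounds tested as titrations against IL-1beta/TNF-alpha-activated HepG2 lysate JNK3 with biotin-GST-cJun substrate and 10 uM ATP at room temperature. Loss of anti-phospho-cJun AlphaScreen signal indicates inhibition.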

[5] = molecular target: 3',5'-cyclic-AMP phosphodiesterase 4B (Homo sapiens) (UniProt Q07343); assay: qHTS Assay for Inhibitors of PDE-IV (AID 607; active = well fitted activation curve with a large enough effect in the main read-out, with a control signal flat, not every such curve was filed as active); settings: HEK293 ACTOne CNG channel cells, membrane potential fluorescence; series mostly up to 22.9 µM
3',5'-cyclic-AMP phosphodiesterase 4B (Homo sapiens), sequence (Q07343 whole entry, looked up): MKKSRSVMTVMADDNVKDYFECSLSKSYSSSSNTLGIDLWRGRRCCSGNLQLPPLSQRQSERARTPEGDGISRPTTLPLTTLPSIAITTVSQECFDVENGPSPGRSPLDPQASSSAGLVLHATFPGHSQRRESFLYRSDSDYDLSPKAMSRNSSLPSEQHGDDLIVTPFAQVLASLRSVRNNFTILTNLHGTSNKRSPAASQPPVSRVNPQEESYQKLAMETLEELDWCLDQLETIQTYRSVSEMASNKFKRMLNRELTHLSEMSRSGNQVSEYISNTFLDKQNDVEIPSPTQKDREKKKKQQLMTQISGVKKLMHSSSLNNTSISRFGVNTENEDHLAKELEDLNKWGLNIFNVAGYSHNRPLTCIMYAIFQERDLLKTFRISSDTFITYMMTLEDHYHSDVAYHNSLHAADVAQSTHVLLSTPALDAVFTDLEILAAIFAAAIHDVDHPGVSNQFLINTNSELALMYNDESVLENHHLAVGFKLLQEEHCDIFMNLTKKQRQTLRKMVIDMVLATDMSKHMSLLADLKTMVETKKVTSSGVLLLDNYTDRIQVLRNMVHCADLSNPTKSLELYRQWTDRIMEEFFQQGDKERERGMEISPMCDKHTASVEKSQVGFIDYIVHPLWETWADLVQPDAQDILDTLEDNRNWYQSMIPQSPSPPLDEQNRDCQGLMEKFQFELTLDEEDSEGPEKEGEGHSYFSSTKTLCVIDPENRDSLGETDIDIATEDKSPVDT
Summary of the method: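 The readout is membrane depolarisation from a cAMP-sensing CNG channel, detected with a potential dye at ex 535/em 590. Cells were HEK293-derived (endogenous PDE-IV) at 1000 cells/well, titrated up to 22.9 uM final.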

[6] = Primary qHTS for small molecule stabilizers of the endoplasmic reticulum resident proteome: Secreted ER Calcium Modulated Protein (SERCaMP) assay (AID 1508630); settings: SH-SY5Y GLuc-SERCaMP (Gaussia luciferase released on ER calcium loss) secretion, thapsigargin, luminescence; series mostly up to 38.4 µM
Summary of the method: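 GLuc-SERCaMP-expressing SH-SY5Y cells, pretreated 16 h with compound, are challenged with thapsigargin to empty ER calcium stores; after 4 h, coelenterazine is added directly to the medium and luminescence is imaged.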

[7] = AP1 Signaling Pathway (AID 357; active = well fitted curve in either direction with a large enough effect, not every such curve was filed as active;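 also: ME-180 reporter cells stimulated with EGF at its EC50 level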); settings: ME-180 AP-1-bla reporter, EGF-induced, beta-lactamase ratio, 5 h; at 7.69 µM (top of the series) unless noted
Summary of the method: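 In this screen, ME-180 cells in Opti-MEM with 0.5% dialyzed FBS received EC50 EGF and compound titrations for 5 h. AP-1 reporter beta-lactamase was detected via CCF4 ratio, giving AC50 for positive and negative modulators.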

[8] = molecular target: Cytochrome P450 1A2 (Homo sapiens) (UniProt P05177); assay: p450-cyp1a2 (AID 410; calls by dose curve; also: potency is read from the fitted curve at half-maximal effect); settings: recombinant CYP1A2, luciferin-ME demethylation, luminescence; series mostly up to 57 µM
Cytochrome P450 1A2 (Homo sapiens), sequence (P05177 whole entry, looked up): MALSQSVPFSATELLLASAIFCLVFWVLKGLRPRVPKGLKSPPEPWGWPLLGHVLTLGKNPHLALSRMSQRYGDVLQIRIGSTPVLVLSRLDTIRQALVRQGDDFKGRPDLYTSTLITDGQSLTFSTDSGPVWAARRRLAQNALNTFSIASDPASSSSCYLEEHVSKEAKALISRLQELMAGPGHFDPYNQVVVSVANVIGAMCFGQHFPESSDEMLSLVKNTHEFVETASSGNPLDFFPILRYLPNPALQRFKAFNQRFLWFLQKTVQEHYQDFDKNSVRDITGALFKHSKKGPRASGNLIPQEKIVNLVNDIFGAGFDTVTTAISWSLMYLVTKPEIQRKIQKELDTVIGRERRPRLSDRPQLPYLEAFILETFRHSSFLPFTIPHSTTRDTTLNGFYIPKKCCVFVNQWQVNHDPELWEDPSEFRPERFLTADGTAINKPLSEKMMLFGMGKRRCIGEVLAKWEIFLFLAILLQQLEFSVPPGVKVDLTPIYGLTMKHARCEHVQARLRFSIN
Summary of the method: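 Inhibition was calculated relative to 57 uM furafylline (full inhibition). The reaction used human CYP1A2 at 20nM with Luciferin-ME at its Km, 100uM, driven by an NADPH-regenerating system for 60 min at room temperature.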

[9] = NFAT Signaling Pathway (AID 444; active = well fitted curve in either direction with a large enough effect, not every such curve was filed as active;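 also: carbachol stimulus at about its EC50 of 1 µM final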); settings: Jurkat NFAT-bla M1, carbachol, beta-lactamase ratio, 5 h; at 7.69 µM (top of the series) unless noted
Summary of the method: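 Jurkat cells with NFAT-driven β-lactamase reporter and co-expressed M1 receptor, stimulated with carbachol (final 1 uM, ~EC50), compound titration, 5 h at 37 °C. CCF4 loaded 1 h at RT; 460/530 nm ratio gave %activity and AC50.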

[10] = molecular target: Guanine nucleotide-binding protein G(i) subunit alpha-1 (Homo sapiens) (UniProt P63096); assay: qHTS Assay for Inhibitors of RGS12 GoLoco Motif Activity (Green Fluorophore) (AID 879); settings: Galphai1/FITC-RGS12 GoLoco peptide, fluorescence polarization; series mostly up to 57.1 µM;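 also: negative values mean loss of peptide binding seen as reduced polarization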
Guanine nucleotide-binding protein G(i) subunit alpha-1 (Homo sapiens), sequence (P63096 whole entry, looked up): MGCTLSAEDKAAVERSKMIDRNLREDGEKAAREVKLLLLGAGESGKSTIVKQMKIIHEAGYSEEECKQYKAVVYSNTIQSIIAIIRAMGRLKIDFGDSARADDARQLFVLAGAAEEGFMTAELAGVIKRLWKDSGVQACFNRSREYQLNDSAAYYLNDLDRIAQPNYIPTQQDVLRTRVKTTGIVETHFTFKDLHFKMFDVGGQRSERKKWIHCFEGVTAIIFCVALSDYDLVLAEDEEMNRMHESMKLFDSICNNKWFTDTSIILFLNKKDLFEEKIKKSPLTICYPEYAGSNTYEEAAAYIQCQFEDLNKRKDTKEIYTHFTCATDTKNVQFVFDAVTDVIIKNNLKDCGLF
Summary of the method: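 Fluorescence polarization assay: 50 nM Gαi1 with 10 nM FITC-labeled RGS12 GoLoco peptide in 10 mM Tris pH 7.5, 150 mM NaCl, 0.1 mM GDP, 0.05% NP40, 10 min at room temperature with compound.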

[11] = molecular target: Cytochrome P450 3A4 (Homo sapiens) (UniProt P08684); assay: qHTS Assay for Activators of Cytochrome P450 3A4 (AID 885); settings: recombinant CYP3A4, Luciferin-PPXE luminescence, 60 min; series mostly up to 57.1 µM; also: nearly all actives have a fitted effect of over 65% in size
Cytochrome P450 3A4 (Homo sapiens), sequence (P08684 whole entry, looked up): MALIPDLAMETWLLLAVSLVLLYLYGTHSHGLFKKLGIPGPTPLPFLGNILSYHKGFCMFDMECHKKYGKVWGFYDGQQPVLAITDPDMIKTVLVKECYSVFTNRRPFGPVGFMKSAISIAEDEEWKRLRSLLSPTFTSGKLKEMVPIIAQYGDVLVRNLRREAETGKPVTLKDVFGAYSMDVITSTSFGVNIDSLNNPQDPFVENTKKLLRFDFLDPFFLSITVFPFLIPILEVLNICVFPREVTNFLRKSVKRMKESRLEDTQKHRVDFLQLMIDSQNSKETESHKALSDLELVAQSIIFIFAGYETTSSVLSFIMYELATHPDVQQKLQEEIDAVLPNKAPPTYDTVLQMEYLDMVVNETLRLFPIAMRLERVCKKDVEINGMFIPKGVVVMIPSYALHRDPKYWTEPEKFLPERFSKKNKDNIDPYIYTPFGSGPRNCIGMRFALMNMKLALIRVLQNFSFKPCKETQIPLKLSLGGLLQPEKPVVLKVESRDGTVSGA
Summary of the method: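 Steps: enzyme/substrate mix dispensed; compound added, 10 min RT; NADPH regeneration solution added, 60 min RT; luciferin detection buffer stops reaction; 20 min later luminescence measured.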

[12] = molecular target: Muscarinic acetylcholine receptor M1 (Rattus norvegicus) (UniProt P08482); assay: qHTS Assay for Antagonists of Acetylcholine Muscarinic M1 Receptor: Measurement of IP-One Response (AID 944); settings: CHO-M1 cells, IP-One HTRF, antagonist mode; series mostly up to 46.1 µM; also: nearly all actives have a fitted effect of over 75% in size
Muscarinic acetylcholine receptor M1 (Rattus norvegicus), sequence (P08482 whole entry, looked up): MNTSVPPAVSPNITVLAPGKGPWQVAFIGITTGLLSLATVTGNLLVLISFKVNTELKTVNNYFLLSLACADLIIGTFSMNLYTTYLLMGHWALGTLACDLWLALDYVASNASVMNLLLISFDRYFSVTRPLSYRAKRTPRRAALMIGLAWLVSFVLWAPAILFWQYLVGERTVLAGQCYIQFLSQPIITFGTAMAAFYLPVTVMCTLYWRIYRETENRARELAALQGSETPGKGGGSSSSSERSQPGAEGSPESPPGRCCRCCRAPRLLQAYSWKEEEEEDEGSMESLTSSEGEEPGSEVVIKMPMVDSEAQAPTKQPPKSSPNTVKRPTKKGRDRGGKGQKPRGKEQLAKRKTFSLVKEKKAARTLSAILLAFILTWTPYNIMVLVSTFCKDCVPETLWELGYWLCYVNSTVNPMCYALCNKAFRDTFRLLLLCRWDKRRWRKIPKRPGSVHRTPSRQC
Summary of the method: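 Steps: plate transfected CHO-M1 cells overnight; add test compound, 10 min; add carbachol (200 nM, EC80) in stimulation buffer with LiCl; incubate 30 min; add labelled IP1 tracer and anti-IP1 antibody in lysis buffer; read HTRF after 10 min.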

[13] = molecular target: Pyruvate kinase (Leishmania mexicana) (UniProt Q27686); assay: qHTS Validation Assay for Inhibitors of Leishmania Mexicana Pyruvate Kinase (AID 945); settings: purified L. mexicana pyruvate kinase, enzyme activity, E451W mutant enzyme; series mostly up to 57.5 µM
Summary of the method: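 An endpoint luciferase assay: 0.2 nM LmPYK E451W turns over 0.5 mM PEP with 0.1 mM ADP for 1 h at room temperature, pH 7.2, before PKLight addition. Values are normalized to DMSO-only wells.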

[14] = molecular target: Pyruvate kinase PKM (Homo sapiens) (UniProt P14618); assay: qHTS Assay for Activators of Human Muscle Pyruvate Kinase (AID 954; active = well fitted curve in the direction sought with a large enough effect, not every such curve was filed as active); settings: purified human muscle pyruvate kinase, luciferase-coupled luminescence, 1 h; series mostly up to 57.5 µM
Summary of the method: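 Reaction: 0.1 nM purified PKM2 with 0.5 mM phosphoenolpyruvate and 0.1 mM ADP, room temperature, 1 h. Readout: luciferase-based ATP luminescence after stop reagent. Activators judged against a 0.3 nM enzyme column.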

[15] = molecular target: Alpha-galactosidase A (Homo sapiens) (UniProt P06280); assay: Counterscreen for Glucocerebrosidase Inhibitors: qHTS Assay for Human alpha-Galactosidase at pH 4.5 (AID 992); settings: purified enzyme, fluorogenic substrate; series mostly up to 76.9 µM
Alpha-galactosidase A (Homo sapiens), sequence (P06280 whole entry, looked up): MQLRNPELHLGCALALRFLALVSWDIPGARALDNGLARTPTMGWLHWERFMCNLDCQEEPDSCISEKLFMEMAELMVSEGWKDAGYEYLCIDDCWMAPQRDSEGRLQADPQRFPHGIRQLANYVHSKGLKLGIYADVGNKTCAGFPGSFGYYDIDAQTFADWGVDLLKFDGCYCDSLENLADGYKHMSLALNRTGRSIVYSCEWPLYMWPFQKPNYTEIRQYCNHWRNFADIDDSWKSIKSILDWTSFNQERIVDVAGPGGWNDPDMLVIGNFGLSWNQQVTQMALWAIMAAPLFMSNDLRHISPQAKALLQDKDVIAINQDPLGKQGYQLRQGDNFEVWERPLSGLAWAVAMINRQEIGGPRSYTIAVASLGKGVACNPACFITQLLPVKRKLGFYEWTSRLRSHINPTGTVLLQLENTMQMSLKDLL
Summary of the method: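 Concentration-response curves (0.7 nM to 77 uM final) were modeled with the Hill equation to give AC50. Reactions: 2 nM enzyme, 80 uM fluorogenic alpha-galactoside, pH 4.5 citric acid buffer, 20 min, room temperature.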

[16] = molecular target: alpha-glucosidase (Oryza sativa, rice) (UniProt Q653V4); assay: Counterscreen for Glucocerebrosidase Inhibitors: qHTS Assay for Rice alpha-Glucosidase at pH 5.0 (AID 997); settings: rice alpha-glucosidase enzyme activity; series mostly up to 76.9 µM
Summary of the method: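 Rice alpha-glucosidase (4 nM final) with 400 uM 4-methylumbelliferyl-alpha-D-glucopyranoside in citrate buffer pH 5.0, 20 min at room temperature, stopped at pH 10; fluorescence 365/440 nm, compounds 0.7 nM–77 uM, AC50 from Hill fits.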

[17] = molecular target: DNA dC->dU-editing enzyme APOBEC-3G (Homo sapiens) (UniProt Q9HC16); assay: qHTS for inhibitors of Vif-A3G interactions: Validation (AID 588379); settings: Vif-A3G protein interaction assay; series mostly up to 46.1 µM
DNA dC->dU-editing enzyme APOBEC-3G (Homo sapiens), sequence (Q9HC16 whole entry, looked up): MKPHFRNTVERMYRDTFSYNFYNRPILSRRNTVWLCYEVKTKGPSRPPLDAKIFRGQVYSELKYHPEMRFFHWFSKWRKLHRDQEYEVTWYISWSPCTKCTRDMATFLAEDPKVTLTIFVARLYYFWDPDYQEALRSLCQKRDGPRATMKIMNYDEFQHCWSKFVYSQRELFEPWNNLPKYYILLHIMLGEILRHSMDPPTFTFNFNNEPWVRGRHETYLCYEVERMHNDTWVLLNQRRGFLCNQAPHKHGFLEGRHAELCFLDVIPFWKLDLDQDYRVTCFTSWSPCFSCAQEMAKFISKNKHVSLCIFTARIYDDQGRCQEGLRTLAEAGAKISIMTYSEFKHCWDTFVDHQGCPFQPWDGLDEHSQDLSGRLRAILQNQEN
Summary of the method: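 HeLa cells stably expressing Vif and A3G-eYFP, 700 cells/well, incubated overnight at 37 deg C, then exposed to compound overnight at 37 deg C. Inhibition of Vif-mediated degradation read as increased yellow fluorescence (Ex 488/Em 500-530) by laser-scanning cytometry.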

[18] = Stat Signaling Pathway (AID 446; active = well fitted curve in either direction with a large enough effect, not every such curve was filed as active;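 also: ME-180 cervical cancer cells given 40 pM IL-6 alongside compound; SIE-controlled beta-lactamase reporter measured as 460/530 nm FRET emission ratio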); settings: ME-180 SIE beta-lactamase reporter, IL-6 stimulated, 5 h; at 7.69 µM (top of the series) unless noted
Summary of the method: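 Screening format detects activators and inhibitors alike: ME-180 SIE-bla cells stimulated at 40 pM IL-6 for 5 hrs with compound, then dual-emission beta-lactamase read at 405 nm excitation.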

[19] = molecular target: Cytochrome P450 3A4 (Homo sapiens) (UniProt P08684); assay: qHTS Assay for Inhibitors and Substrates of Cytochrome P450 3A4 (AID 884); settings: recombinant CYP3A4, Luciferin-PPXE luminescence; series mostly up to 57.1 µM; also: potency is read from the fitted curve at half-maximal effect; nearly all actives have a fitted effect of over 50% in size
Summary of the method: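 20 nM human CYP3A4 with 25 uM Luciferin-PPXE (at KM) in 200 mM KPO4, preincubated 10 min with compound; NADPH regeneration started a 60 min RT reaction. Luciferin detected by luminescence, normalized to 57 uM ketoconazole as full inhibition.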

SMILES	Potency [1]	Potency [2]	Potency [3]	Potency [4]	Potency [5]	outcome [6]	activity change, negative = inhibition [7]	Potency [8]	activity change, negative = inhibition [9]	Potency [10]	Potency [11]	Potency [12]	outcome [13]	outcome [14]	outcome [15]	outcome [16]	outcome [17]	activity, negative = inhibition [18]	Potency [19]
CN(C)c1ncc2nc(-c3ccc(Cl)cc3)c(=O)n(C3CC3)c2n1	> 11.4 µM	> 9.22 µM	> 46 µM	inactive	inactive	inactive	–	–	–	–	–	–	–	–	–	–	–	–	–
Oc1cc2c(c(Cl)c1O)CCNC[C@H]2c1ccccc1	–	> 46 µM	> 46 µM	inactive	inactive	inactive	-21% [at 38 µM]	inactive	-20.4% [at 38 µM]	inactive	inactive	inactive	inactive	inactive	inactive	inactive	inactive	–	–
COCCn1c(=O)c(-c2cn(C)c3ccccc23)nc2cncnc21	–	> 9.22 µM	> 46 µM	inactive	–	inactive	1.74%	0.398 µM (active)	-1.67%	–	inactive	–	–	–	–	–	–	-9.49%	3.16 µM (active)
O=C(Nc1ccccc1)N1CC2(CCN(C(=O)c3cnccn3)CC2)C1	–	–	> 46 µM	inactive	inactive	inactive	-11.2%	20 µM (active)	4.45%	–	–	–	–	–	–	–	–	2.96%	–
